About 14,000 (4.5%) of roughly 310,000 compounds showed an effect of 50% or more. The effect is printed as a negative number. This is one part of a sample in which strong results are shown more often than they occur. Where a SMILES comes first, the peptide text is derived from it.
Target: human ether-à-go-go-related gene (hERG) potassium channel (human, UniProt Q12809)
Assay: primary screen, population patch clamp on CHO cells stably expressing hERG; higher = less effect of the substance
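Also: peak tail current of the secondary pulse compared with the same well before compound.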

Chain of human ether-à-go-go-related gene (hERG) potassium channel (Q12809 whole entry, looked up): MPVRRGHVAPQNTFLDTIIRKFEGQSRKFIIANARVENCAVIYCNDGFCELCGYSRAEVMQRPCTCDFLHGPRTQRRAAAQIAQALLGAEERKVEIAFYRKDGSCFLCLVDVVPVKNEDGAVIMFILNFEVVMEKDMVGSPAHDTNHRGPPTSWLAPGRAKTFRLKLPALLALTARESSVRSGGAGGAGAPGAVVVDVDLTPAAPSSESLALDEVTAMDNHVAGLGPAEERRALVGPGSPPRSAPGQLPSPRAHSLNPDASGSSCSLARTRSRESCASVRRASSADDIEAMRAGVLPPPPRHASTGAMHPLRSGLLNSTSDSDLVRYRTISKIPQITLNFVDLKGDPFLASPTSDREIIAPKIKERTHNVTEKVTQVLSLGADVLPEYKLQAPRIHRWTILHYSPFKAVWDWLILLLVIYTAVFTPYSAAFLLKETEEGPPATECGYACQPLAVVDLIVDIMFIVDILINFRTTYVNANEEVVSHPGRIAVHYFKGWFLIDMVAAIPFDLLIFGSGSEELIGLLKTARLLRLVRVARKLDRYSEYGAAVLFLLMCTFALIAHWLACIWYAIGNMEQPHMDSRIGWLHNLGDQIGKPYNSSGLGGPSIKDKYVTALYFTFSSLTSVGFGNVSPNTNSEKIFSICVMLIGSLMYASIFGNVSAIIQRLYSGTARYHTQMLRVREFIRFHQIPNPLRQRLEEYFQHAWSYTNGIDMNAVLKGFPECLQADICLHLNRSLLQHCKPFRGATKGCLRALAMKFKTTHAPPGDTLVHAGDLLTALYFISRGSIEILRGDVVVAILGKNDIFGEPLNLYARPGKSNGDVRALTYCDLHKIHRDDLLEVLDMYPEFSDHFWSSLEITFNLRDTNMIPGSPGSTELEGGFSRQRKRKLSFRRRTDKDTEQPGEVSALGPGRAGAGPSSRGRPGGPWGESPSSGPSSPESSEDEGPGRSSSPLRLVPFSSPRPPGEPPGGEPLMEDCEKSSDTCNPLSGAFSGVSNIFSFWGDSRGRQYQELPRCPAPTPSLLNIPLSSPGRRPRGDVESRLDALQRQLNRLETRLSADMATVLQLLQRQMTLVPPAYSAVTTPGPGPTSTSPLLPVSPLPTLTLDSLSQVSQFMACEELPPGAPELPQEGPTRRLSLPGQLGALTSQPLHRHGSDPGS

| SMILES | hERG current change (%, negative = inhibition) at 10uM |
| --- | --- |
| CN1CCN(C(=O)C2=C[C@H](C3CC3)C[C@H](OCc3ccc(CO)cc3)O2)CC1 | -1.42% |
| CCc1nnc(NC(=O)C2CCN(c3cnccn3)CC2)s1 | 4.24% |
| COc1ccc(CCNS(=O)(=O)c2ccc(Br)s2)cc1 | -5.73% |
| CSc1ccccc1NC(=O)Cn1ccsc1=N | 33.3% |
| O=C(O)c1ccc(Oc2ccc(S(=O)(=O)c3ccc(C(=O)O)c(C(=O)O)c3)cc2)cc1 | 9.42% |
| CCCCN(CCCC)CCNC(=O)c1cn(C)c2ccc(S(=O)(=O)N3CCCC3)cc2c1=O | -57.9% |
| CC(C)CN(CCCNC(=O)CN1N=C(c2ccc(Cl)cc2)CCC1=O)CC(C)C | -21.8% |
| Cc1cc(O)ccc1N/C=C(\C#N)c1nc2ccccc2o1 | 10.2% |
| Cc1cccc(OCC(=O)NCC(=O)N/N=C/c2ccc(N(C)C)cc2)c1 | 0.0886% |
| CN1CCN(C(=O)CC2(CC(=O)O)CCCC2)CC1.Cl | -1.66% |
| CCN(CC)c1ccc(NC(=O)Nc2cccc3ccccc23)cc1 | 7.7% |
| CCOc1ccc(NC(=O)CN(C)C(=O)c2cc(C)nc3ccccc23)cc1OCC | -16.2% |
| CNC(=O)C(Sc1nc(C)nc2c1oc1ccccc12)C(C)=O (stereo not shown) | 2.63% |
| CCOC(=O)C1CCN(C/C=C/c2ccccc2)CC1 | -28.2% |
| CCCCOC(=O)CCCc1ccc([N+](=O)[O-])cc1[N+](=O)[O-] | -52% |
| C=CCc1cccc(CNc2nc3ccccc3n2CCC)c1O | 5.13% |
| Cc1ccc(CN2C3CCCC2CC(NC(=S)NCc2ccccc2)C3)cc1 (stereo not shown) | -72.4% |
| C/C(=N\NC(=O)C(O)(c1ccccc1)c1ccccc1)c1ccc(C)o1 | -2.62% |
| CC(C)CC(NC(N)=O)C(=O)Nc1ccc(Oc2ccccc2)cc1 (stereo not shown) | 10.1% |
| COc1cccc(CN2CC(C(=O)N3CCCCCCC3)CCC2=O)c1 (stereo not shown) | -2.24% |
| O=C(NCCc1c[nH]c2ccccc12)c1ccco1 | 3.71% |
| COc1cc(Br)cc(CN2CCN(C=O)CC2)c1O | -2.6% |
| COc1ccc(-n2c(SCC(=O)Nc3nccs3)nnc2-c2ccccc2)cc1 | -62.5% |
| COC(OC)c1ccc(C#N)c(SCc2ccccc2)n1 | 4.03% |

| SMILES | hERG current change (%, negative = inhibition) at 10uM |
| --- | --- |
| COc1cc(C(CC(=O)N2CCN(c3ccccc3)CC2)c2c(OC)cc(OC)c3ccc(=O)oc23)cc(OC)c1OC (stereo not shown) | -29% |
| O=C1CCC(C(=O)N2CCN(c3ccccc3Cl)CC2)CN1CC1CCCCC1 (stereo not shown) | -72.2% |
| Cc1c(CCOC(=O)CC23CC4CC(CC(C4)C2)C3)sc[n+]1Cc1ccccc1.[Cl-] | -42.1% |
| O=C(c1ccc(S(=O)(=O)Nc2ccc(F)cc2)cc1)N1CCN(C(=O)c2ccco2)CC1 | -29.4% |
| CC(=O)NCC(=O)OC(C)C(=O)Nc1ccc(C(C)=O)cc1 (stereo not shown) | -10.4% |
| CCCC1Cc2nc(Cl)c(C#N)cc2CO1 (stereo not shown) | 15.6% |
| O=C(c1cccs1)C1CN2CCC1CC2 (stereo not shown) | -4.77% |
| Cc1nn(CC(=O)Nc2ccc(Cl)c(S(=O)(=O)N(C)C)c2)c(C)c1[N+](=O)[O-] | -61.3% |
| Cc1cc(-c2csc3ncnc(N4CCN(C)CC4)c23)cc(C)c1C | -65.2% |
| CCCC/C(C)=N\NC(=O)CNS(=O)(=O)c1ccc([N+](=O)[O-])cc1 | -2.14% |
| CCN(CC)c1ccc(/C=N/NC(=S)NCc2ccccc2)c(O)c1 | 12% |
| O=C(CCNC(=O)Cn1ccc2ccccc2c1=O)NCCCN1CCN(c2ccccc2F)CC1 | 10.1% |
| Cc1ccc2c(c1)C(c1ccccc1)N(C(=O)c1cccc([N+](=O)[O-])c1)CC(=O)N2 (stereo not shown) | -55.6% |
| CCCc1nc2ccccc2c(=O)n1-c1ccc(OC)cc1 | 9.5% |
| Cc1cccc(C)c1OCc1cc(C(=O)N2CCC(c3ccccc3)CC2)no1 | -1.95% |
| NC(=O)C1CCCN(C(=O)c2ccc3nc(Cc4cccc(Cl)c4)oc3c2)C1 (stereo not shown) | -11.5% |
| CCOC(=O)C1(Cc2ccc(O)cc2)NC(c2ccccc2F)C2C(=O)N(C)C(=O)C21 (stereo not shown) | -2.04% |
| COc1ccc2c(CC(=O)Nc3ncc(C)s3)coc2c1 | 5.72% |
| CC(=O)NC(Cc1ccccc1)C(=O)NC(Cc1ccccc1)C(=O)O (stereo not drawn) (Ac-Phe-Phe-OH; configuration not given here) | 10.4% |
| COc1ccc(/C=N/NC(=O)CC(=O)NC2CCCCC2)cc1 | 5.89% |
| Cc1cc(N2CCOCC2)n2nc(C)c(-c3ccc(Cl)cc3)c2n1 | 8.58% |
| COc1ccc(C(=O)NCCC2=CCCCC2)cc1 | -9.79% |
| O=C(CCN1C(=O)c2cccc3cccc(c23)C1=O)NCc1cccnc1 | -16.7% |
| Cc1cc(C)cc(C(=O)N2CCN(Cc3ccc4c(c3)OCO4)CC2)c1 | -20.1% |

| SMILES | hERG current change (%, negative = inhibition) at 10uM |
| --- | --- |
| COc1ccc(-c2nc(CSCC(=O)NCc3ccc4c(c3)OCO4)c(C)o2)cc1 | -6.05% |
| O=C(CN1CCN(C(c2ccccc2)c2ccccc2)CC1)NC(=O)NCc1ccco1 | -5.1% |
| CC(C)(C)n1nnnc1C(c1cccnc1)N1CCN(C2CCCCC2)CC1 (stereo not shown) | -2.19% |
| CC(=O)N1CCc2c(sc(NC(=O)C3COc4ccccc4O3)c2C(N)=O)C1 (stereo not shown) | -20% |
| CCCn1c(SCC(=O)Nc2ccccc2-c2ccccc2)nnc1-c1ccoc1C | -26% |
| O=C(COC(=O)CSc1ccc([N+](=O)[O-])cc1)NCCc1ccccc1 | 5.52% |
| CN1C[C@@H]2C[C@@H](c3ccc(C#CC(C)(C)O)s3)N3CCC[C@@]23C1=O | 9.88% |
| Cn1c(C(=O)N2CCC(C(=O)N3CCOCC3)CC2)cc2sccc21 | 7.59% |
| CN1CCN(c2nc3c(c(=O)n(C)c(=O)n3C)n2Cc2cccc(Br)c2)CC1 | -55.1% |
| CCCCCC(=O)Nc1ccc(-c2cn3cccnc3n2)cc1 | 16.4% |
| Cc1ccccc1OC(C)C(=O)NCCC1=CCCCC1 (stereo not shown) | -1.85% |
| NC(=O)c1ccc[n+]([C@H]2O[C@@H](COP(=O)([O-])OP(=O)(O)OC[C@H]3O[C@@H](n4cnc5c(N)ncnc54)[C@H](O)[C@@H]3O)[C@H](O)[C@@H]2O)c1 | 12.1% |
| O=C(CCn1nnc(-c2cccs2)n1)NC1CCCCC1 | 2.79% |
| O=C(CCCc1ccccc1)N1CCc2ccccc21 | 10.1% |
| CCOc1ccccc1-n1c(SCC(=O)Nc2nccs2)nnc1-c1ccoc1C | -5.08% |
| O=C(CCCCCn1c(=O)[nH]c2ccccc2c1=O)NCCCN1CCN(c2ccccc2F)CC1 | -79.2% |
| COc1ccccc1Nc1nc(N)nc(CSC(=S)N2CC(C)CC(C)C2)n1 (stereo not shown) | -9.46% |
| COc1ccc(C(=O)CCN2CCN(c3ccccc3F)CC2)cc1.Cl | -71.5% |
| CC(=O)N1N=C(c2ccc(Cl)cc2)CC1c1ccco1 (stereo not shown) | 7.11% |
| CCOc1ccc(C(=O)NCCCN(CC)CC)cc1 | -51.8% |
| COc1ccc(F)cc1CN1CCN(c2ncnc3scc(-c4ccccc4)c23)CC1 | -41.6% |
| CC1(C)N=C2C(=[N+]1[O-])CCC/C2=N\O | 11.6% |
| COCCNC(=O)CN(c1ccc(OC)c(OC)c1)S(=O)(=O)c1ccc(C)cc1 | -8.68% |
| COc1ccc(OC)c(S(=O)(=O)N2CCCC(C(=O)N3CCOCC3)C2)c1 (stereo not shown) | 20.5% |

| SMILES | hERG current change (%, negative = inhibition) at 10uM |
| --- | --- |
| Cc1c(/C=N\NC(=O)C2(C)CC2(Cl)Cl)cnn1C (stereo not shown) | 5.55% |
| Cc1cccc2cc(CN(CCc3ccccc3)C(=O)N3CCOCC3)c3nnnn3c12 | 12.5% |
| CCOc1ccc(N2CC(C(=O)N3CCCCCC3)CC2=O)cc1 (stereo not shown) | -7.34% |
| Cc1oc(-c2ccc(Cl)cc2)nc1CN1CCC(C(=O)N2CCc3ccccc3C2)CC1 | -74% |
| O=C(Nc1ccccc1Cl)OC1CN2CCC1CC2 (stereo not shown) | -32.9% |
| CSCC[C@H](NC(=O)OC(C)(C)C)c1nnc(SCC(=O)Nc2c(C)cccc2C)o1 | -14.5% |
| COCCCn1cnnc1SCc1nc2sc(C(C)=O)c(C)c2c(=O)[nH]1 | -17% |
| COCCCNC(=S)N1CCN(C(c2ccccc2)c2ccccc2)CC1 | 5.04% |
| NC(=S)N/N=C/c1cn(-c2ccccc2)nc1-c1cccnc1 | 11.8% |
| COc1ccc(Nc2nc(Nc3ccc(OC)cc3OC)nc(N3CCN(C)CC3)n2)c(OC)c1 | -22.6% |
| COC(=O)c1ccccc1NC(=O)COC(=O)c1cccnc1 | 6.42% |
| Cc1nc2ccccc2n1CCOc1ccc(F)cc1 | -19.8% |
| O=C(C1CC(=O)N(c2ccccc2)C1)N1CCC(c2nc3ccccc3[nH]2)CC1 (stereo not shown) | 9.08% |
| CN1CCc2nc(SCc3cccc(Br)c3)c(C#N)cc2C1 | -11.7% |
| CN1C2CCC1CC(NC(=O)c1ccc(Cl)cc1)C2 (stereo not shown) | 7.55% |
| O=C(Nc1ccccc1N1CCN(C(=O)c2ccccc2)CC1)c1cc2ccccc2o1 | 9.86% |
| Cc1cc2c(cc1C)N(Cc1ccccc1)C1=NCCCN12.Cl | -72.3% |
| Cn1cc(CNCc2ccc(-n3cccn3)cc2)c(-c2ccccc2F)n1 | -62.2% |
| CN(CC(=O)Nc1ccc(SC(F)F)cc1)C1CCCCC1 | -70% |
| O=C1CN=C(c2ccccc2)c2ccccc2N1 | 8.11% |
| CC1(c2ccccc2)NC(=O)N(CC(=O)N2CCOCC2)C1=O (stereo not shown) | 3.77% |
| O=C(Nc1ccc2nc3n(c(=O)c2c1)CCCC3)c1cccc(F)c1 | -43.9% |

From article PMC4336329 (PLoS ONE, 2015)
